The values that follow come from PubChem BioAssay (NCI).

Some test systems named below: DU-145 prostate; K-562 leukemia; MALME-3M melanoma; MDA-MB-231 breast; RXF 393 renal; SF-268 CNS; SF-295 CNS; SF-539 CNS; UACC-257 melanoma; M14 melanoma; HCT-15 colon; HT29 colon; SNB-75 CNS; SNB-19 CNS; U251 CNS; PC-3 prostate; SK-MEL-5 melanoma; UACC-62 melanoma; LOX IMVI melanoma; SK-MEL-28 melanoma.
Experiment in all cases: NCI-60 one-dose screen, 48 h (100 = growth as untreated, 0 = no growth, -100 = all killed)
Holding throughout (conditions): 10 µM unless noted

Each structure is given as a SMILES string. The panel holds about 83,000 compounds, 20% with a hit somewhere; the sample as a whole holds those more often.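 Compound tested at a single concentration for 48 hours in 96-well plates; a percent growth value below 10 was scored as active.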 Unmarked numbers belong to inactive results. Activity calls are given as the source filed them.

As to `C=C(C)[C@@H]1CC[C@]2(C(N)=O)CC[C@]3(C)[C@H](CC[C@@H]4[C@@]5(C)CC[C@H](O)C(C)(C)[C@@H]5CC[C@]43C)[C@@H]12`, the growth with DU-145 prostate was -33% [100 µM] (active); with K-562 leukemia it was 4.57% [100 µM] (active); with MALME-3M melanoma it was -57.1% [100 µM] (active); in the experiment on MDA-MB-231 breast, -28.4% [100 µM] (active); in the experiment on RXF 393 renal, -49.3% [100 µM] (active); with SF-268 CNS, 4.41% [100 µM] (active). The growth in the experiment with SF-295 CNS was -57.7% [100 µM] (active); in the experiment with SF-539 CNS it was -70.5% [100 µM] (active); in the experiment on UACC-257 melanoma, -6.08% [100 µM] (active); in the experiment on M14 melanoma it was 8.8% [100 µM] (active); in the experiment with HCT-15 colon, 6.36% [100 µM] (active); in the experiment on HT29 colon it was -49.5% [100 µM] (active). In addition, the growth with SNB-75 CNS is -39.1% [100 µM] (active); with SNB-19 CNS it was 1.3% [100 µM] (active); with U251 CNS, -69.3% [100 µM] (active); in the experiment on PC-3 prostate, -24.5% [100 µM] (active); in the experiment with SK-MEL-5 melanoma, -39.6% [100 µM] (active); in the experiment with UACC-62 melanoma, -23.2% [100 µM] (active). The results for the growth in the experiment with LOX IMVI melanoma and in the experiment on SK-MEL-28 melanoma were -72.8% [100 µM] (active) and 0.379% [100 µM] (active), respectively.
With `COc1ccc(/C=C2\N=C(Nc3ccccc3)N(NC(=O)c3ccccn3)C2=O)cc1`, the growth was 109% with DU-145 prostate; 81.1% in the experiment on K-562 leukemia; 105% with MALME-3M melanoma; 94.6% in the experiment on MDA-MB-231 breast; 95.8% in the experiment with RXF 393 renal; 101% in the experiment with SF-268 CNS. Further, the growth in the experiment on SF-295 CNS is 98.2%; in the experiment with SF-539 CNS it was 98.3%; in the experiment with UACC-257 melanoma, 108%; with M14 melanoma, 101%; in the experiment with HCT-15 colon, 91.6%; with HT29 colon it was 112%. Also, the growth was 72.4% in the experiment with SNB-75 CNS; 87.2% in the experiment on SNB-19 CNS; 95.8% in the experiment with U251 CNS; 101% in the experiment with PC-3 prostate; 93.4% in the experiment with SK-MEL-5 melanoma; 86.2% in the experiment on UACC-62 melanoma. In addition, the results for the growth in the experiment on LOX IMVI melanoma and in the experiment with SK-MEL-28 melanoma were 95.5% and 102%, respectively.
In the case of `Nc1nc(SCc2cccc([N+](=O)[O-])c2)c2[nH]cnc2n1`, the growth is 104% with DU-145 prostate; 92% with K-562 leukemia; 107% in the experiment on MALME-3M melanoma; 103% in the experiment with MDA-MB-231 breast; 73.6% with RXF 393 renal; 90.2% in the experiment on SF-268 CNS. Also, the growth with SF-295 CNS is 93.6%; in the experiment with SF-539 CNS, 103%; in the experiment on UACC-257 melanoma, 104%; in the experiment with M14 melanoma, 100%; with HCT-15 colon, 95.1%; in the experiment on HT29 colon, 98.4%. In addition, the growth is 89.5% in the experiment with SNB-75 CNS; 91.7% with SNB-19 CNS; 95% in the experiment on U251 CNS; 92.3% in the experiment on PC-3 prostate; 98% in the experiment with SK-MEL-5 melanoma; 91.3% with UACC-62 melanoma. In addition, the growth in the experiment with LOX IMVI melanoma is 77.9%; in the experiment on SK-MEL-28 melanoma, 106%.
Turning to `CC1Cc2c(Cl)ncnc2N(C)c2ccc(Cl)cc21` (stereo not given), the growth in the experiment with DU-145 prostate was 40.9%; in the experiment with K-562 leukemia it was 14.7%; in the experiment on MALME-3M melanoma, 22.6%; in the experiment with MDA-MB-231 breast, -39.8% (active); in the experiment with RXF 393 renal it was 0.883% (active); with SF-268 CNS, 18.8%. In addition, the growth in the experiment on SF-295 CNS is 20.2%; in the experiment with SF-539 CNS it was 28.1%; with UACC-257 melanoma, 4.86% (active); with M14 melanoma, 11.1%; in the experiment with HCT-15 colon it was 6.68% (active); in the experiment with HT29 colon, -0.897% (active). Moreover, the growth was 50.1% in the experiment with SNB-75 CNS; 25.2% with SNB-19 CNS; 18.8% in the experiment on U251 CNS; 13.9% in the experiment with PC-3 prostate; -86.9% (active) in the experiment with SK-MEL-5 melanoma; 11.8% in the experiment on UACC-62 melanoma. For the same compound, the growth in the experiment on LOX IMVI melanoma was -69.3% (active); with SK-MEL-28 melanoma, 20.6%.
For the compound `O=C(Nc1cccc(C2=NCCN2)c1)c1cccc(C(=O)Nc2cccc(C3=NCCN3)c2)c1`, the growth was 107% in the experiment on DU-145 prostate; 96.6% in the experiment with K-562 leukemia; 97.1% with MALME-3M melanoma; 101% in the experiment on MDA-MB-231 breast; 102% in the experiment on RXF 393 renal; 96.4% with SF-268 CNS. Moreover, the growth in the experiment on SF-295 CNS is 99%; in the experiment with SF-539 CNS, 95.7%; in the experiment on UACC-257 melanoma it was 95.8%; in the experiment with M14 melanoma, 99%; in the experiment on HCT-15 colon, 97.6%; with HT29 colon, 110%. Further, the growth with SNB-75 CNS is 86.2%; in the experiment with SNB-19 CNS, 98%; in the experiment on U251 CNS it was 101%; with PC-3 prostate it was 99%; with SK-MEL-5 melanoma it was 99.1%; in the experiment on UACC-62 melanoma, 94.3%. The growth with LOX IMVI melanoma was 91.4%; in the experiment on SK-MEL-28 melanoma it was 102%.
For the compound `Cc1cc(C)c(S(=O)(=O)/N=c2/n(-c3ccccc3)nc3n2CCN3C2=NCCN2)c(C)c1`, the growth was 98% in the experiment with DU-145 prostate; 38.9% in the experiment with K-562 leukemia; 50.7% in the experiment on MALME-3M melanoma; 67.7% with MDA-MB-231 breast; 54.9% with RXF 393 renal; 81.4% in the experiment with SF-268 CNS. The growth in the experiment with SF-295 CNS was 95.8%; in the experiment on SF-539 CNS it was 88.8%; in the experiment on UACC-257 melanoma it was 92%; in the experiment with M14 melanoma, 98.9%; in the experiment with HCT-15 colon, 90.1%; with HT29 colon, 58%. The growth with SNB-75 CNS was 74.3%; in the experiment with SNB-19 CNS, 91.5%; in the experiment on U251 CNS, 76.4%; in the experiment with PC-3 prostate, 69.5%; in the experiment on SK-MEL-5 melanoma, 60.4%; in the experiment with UACC-62 melanoma, 88.8%. In addition, the growth in the experiment with LOX IMVI melanoma was 73.3%; in the experiment with SK-MEL-28 melanoma, 82.3%.
On to `COc1ccc(/C=C/C(=C/c2c(O)[nH]c3cc(Br)ccc23)N=O)cc1`, for which the growth in the experiment on DU-145 prostate is 114%; in the experiment with K-562 leukemia, 89.1%; with MALME-3M melanoma, 95.4%; with MDA-MB-231 breast it was 101%; in the experiment with RXF 393 renal, 130%; in the experiment on SF-268 CNS it was 107%. Further, the growth is 107% with SF-295 CNS; 99.4% in the experiment with SF-539 CNS; 114% in the experiment with UACC-257 melanoma; 115% in the experiment with M14 melanoma; 113% in the experiment on HCT-15 colon; 114% in the experiment on HT29 colon. Further, the growth with SNB-75 CNS is 113%; in the experiment on SNB-19 CNS, 109%; in the experiment with U251 CNS, 105%; in the experiment with PC-3 prostate it was 104%; with SK-MEL-5 melanoma, 103%; with UACC-62 melanoma it was 102%. For the same compound, the results for the growth in the experiment on LOX IMVI melanoma and in the experiment with SK-MEL-28 melanoma were 90.8% and 120%, respectively.
